Consider 88 compounds from PMC4336329 (PLoS ONE, 2015).

About 14,000 (4.5%) of roughly 310,000 compounds showed an effect of 50% or more. The effect is printed as a negative number. This is one part of a sample in which strong results are shown more often than they occur.
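Also: peak tail current of the secondary pulse compared with the same well before compound.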

Sequence of human ether-à-go-go-related gene (hERG) potassium channel (Q12809 whole entry, looked up): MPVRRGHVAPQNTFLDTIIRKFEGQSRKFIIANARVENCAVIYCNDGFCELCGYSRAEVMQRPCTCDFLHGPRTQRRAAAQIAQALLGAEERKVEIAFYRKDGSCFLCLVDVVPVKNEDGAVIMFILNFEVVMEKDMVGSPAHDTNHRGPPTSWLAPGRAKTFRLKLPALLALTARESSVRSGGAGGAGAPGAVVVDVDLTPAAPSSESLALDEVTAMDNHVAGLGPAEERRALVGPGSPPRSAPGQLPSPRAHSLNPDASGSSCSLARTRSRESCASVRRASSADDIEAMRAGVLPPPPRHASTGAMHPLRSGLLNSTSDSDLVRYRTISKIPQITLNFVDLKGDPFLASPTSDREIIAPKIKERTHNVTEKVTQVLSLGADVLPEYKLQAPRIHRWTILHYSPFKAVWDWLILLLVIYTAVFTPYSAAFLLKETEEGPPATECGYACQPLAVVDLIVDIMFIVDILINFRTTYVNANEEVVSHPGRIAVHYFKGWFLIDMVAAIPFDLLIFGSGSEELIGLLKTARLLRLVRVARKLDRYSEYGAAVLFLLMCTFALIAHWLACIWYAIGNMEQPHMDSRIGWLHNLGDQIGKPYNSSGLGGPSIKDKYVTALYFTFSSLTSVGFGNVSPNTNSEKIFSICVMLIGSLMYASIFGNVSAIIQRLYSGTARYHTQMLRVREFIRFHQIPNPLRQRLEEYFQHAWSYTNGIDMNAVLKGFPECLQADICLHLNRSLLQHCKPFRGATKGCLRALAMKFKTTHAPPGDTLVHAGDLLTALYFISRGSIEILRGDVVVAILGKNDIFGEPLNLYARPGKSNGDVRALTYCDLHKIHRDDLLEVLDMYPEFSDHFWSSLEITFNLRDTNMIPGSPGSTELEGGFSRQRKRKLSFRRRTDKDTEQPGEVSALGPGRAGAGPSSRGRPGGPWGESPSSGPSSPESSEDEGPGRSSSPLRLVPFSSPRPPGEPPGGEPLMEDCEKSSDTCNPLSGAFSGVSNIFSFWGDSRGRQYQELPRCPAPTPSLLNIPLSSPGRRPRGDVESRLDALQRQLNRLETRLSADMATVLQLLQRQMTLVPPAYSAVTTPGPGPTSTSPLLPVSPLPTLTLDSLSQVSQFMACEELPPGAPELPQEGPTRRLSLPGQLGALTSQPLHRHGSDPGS

The assay concerns the target human ether-à-go-go-related gene (hERG) potassium channel (human, UniProt Q12809). Nature of the assay: primary screen, population patch clamp on CHO cells stably expressing hERG; higher = less effect of the substance.
For `C=CCNC(=S)NNC(=O)c1ccc(OCCCC)cc1`, the “hERG current change (%, negative = inhibition) at 10uM” value worked out at 10.2%. The value for `Cc1ccc(C)c(OCc2cc(C(=O)NC3CCN(Cc4ccccc4)CC3)no2)c1` was -41.1%; that for `CCc1c(C)nc2ncnn2c1Nc1ccc(C)cc1` was -5.65%. The result for `COc1cc2c(cc1OC)CN(CC(=O)Nc1ccc(Cl)cc1Cl)CC2` reads -11.7%. `COCCCNC(=O)c1cc2c(=O)n3cc(C)ccc3nc2nc1NCC1CCCO1` (stereo not shown): the “hERG current change (%, negative = inhibition) at 10uM” value is given as -71.9%. The result for `CCCCCn1c(SCC(=O)OCC)nc2cc(C(=O)NCc3ccco3)ccc2c1=O` reads 2.51%; that for `CCOCCCn1c(SCC(=O)Nc2ccccc2)nc2ccccc2c1=O`, -29.4%; that for `COc1ccc(Nc2ccc(Nc3ccc(OC)cc3)nn2)cc1`, 18.6%. Turning to `Cc1ccc(C(c2nnnn2CCc2ccccc2)N2CCSCC2)cc1` (stereo not shown), the “hERG current change (%, negative = inhibition) at 10uM” value is -13.5%.

In the case of `CCN(CC(=O)Nc1c(F)cccc1F)C(=O)C1CC1`, the “hERG current change (%, negative = inhibition) at 10uM” value is reported as 3.28%. The value for `CCN1CCN(CCNC(=O)c2ccc(/C=C3/Sc4ccccc4N(Cc4cccc(C)c4)C3=O)cc2)CC1` was -22%; that for `O=C(NC1CCCCC1)c1ccc2c(=O)n(CC3CCCO3)c(=O)[nH]c2c1` (stereo not shown) was 5.86%.

For the compound `COc1ccc(C(=O)C2CCN(C(=O)c3ccc(OC)cc3)CC2)cc1`, the “hERG current change (%, negative = inhibition) at 10uM” value was -77.1%.

On to `COc1ccc(C(=O)C2CCCN(Cc3ccc(Sc4nncn4C)o3)C2)cc1F` (stereo not shown), for which the “hERG current change (%, negative = inhibition) at 10uM” value stood at -15.4%. As for `COCC(=O)N/N=C\c1cccc(OC)c1OC/C=C/c1ccccc1`, the “hERG current change (%, negative = inhibition) at 10uM” value stood at -15.6%. As to `CCN(CC)CCN1C(=O)Cn2c(C)c(C)c3cccc1c32.O=C(O)C(O)C(O)C(=O)O`, the “hERG current change (%, negative = inhibition) at 10uM” value is recorded as -65.1%. The value for `NC(=O)C(=O)N/N=C/c1c[nH]c2ccc(Br)cc12` was 12.7%; that for `CCN(CC)S(=O)(=O)c1ccc(NC(=O)CO/N=C(\N)c2ccccc2)cc1` was -16.6%; that for `Cc1ccc2c(c1)N(C(=O)CCC(=O)N1CCN(c3ccccn3)CC1)CCO2` was -52.2%. The result for `COc1ccccc1N1CCN(Cc2cc(=O)c(OCC(=O)Nc3ccccc3)co2)CC1` reads 25.5%. The value for `COc1cc(CNC(C)(C)CO)cc(Br)c1OCc1ccccc1.Cl` was -17.2%.

Consider `CS(=O)(=O)N1CCC(C(=O)Nc2cc(Cl)cc(Cl)c2)CC1`, for which the “hERG current change (%, negative = inhibition) at 10uM” value is recorded as 4.85%.

For `Cc1cc(C)c(S(=O)(=O)NCC(c2cccnc2)N2CCN(Cc3ccccc3)CC2)c(C)c1` (stereo not shown), the “hERG current change (%, negative = inhibition) at 10uM” value is reported as -69.5%.

Regarding `CC(C)N1CCN(Cc2ccc3nsnc3c2)CC1CCO` (stereo not shown), the “hERG current change (%, negative = inhibition) at 10uM” value is recorded as 8.66%. For the compound `O=[N+]([O-])c1ccc(N2CCN(Cc3ccc4c(c3)OCO4)CC2)nc1`, the “hERG current change (%, negative = inhibition) at 10uM” value is on record as -54.4%. The result for `CCOC(=O)/C=C(\C)Sc1cc(=O)oc2ccccc12` reads -40.4%; that for `COc1ccccc1-c1nnc2sc(-c3ccc(N(C)C)cc3)nn12`, -11%; that for `Oc1ccccc1N=N/C(=N/Nc1ccccc1O)c1ccccc1`, 8.83%. The result for `COc1cc(/C=N/Nc2nc3ccccc3[nH]2)cc(OC)c1O` reads -55.9%. The result for `CCOc1ccc2nc(N(Cc3ccccc3)C(=O)CCNC(C)=O)sc2c1` reads -61%. Regarding `O=C(Nc1cccc2ccccc12)C12CC3CC(C1)CC(n1cnc([N+](=O)[O-])n1)(C3)C2`, the “hERG current change (%, negative = inhibition) at 10uM” value is recorded as -44.5%. For `CCNS(=O)(=O)c1ccc(CCC(=O)N2CCN(c3ccc(OC)cc3)CC2)cc1`, the “hERG current change (%, negative = inhibition) at 10uM” value is -8.99%. The result for `COc1ccccc1CN(CC(=O)NCc1ccc2c(c1)OCO2)C(=O)c1ccc2c(c1)OCCO2` reads -28.4%; that for `N#Cc1nc(-c2ccco2)oc1NCc1ccc(F)cc1`, -4.84%. The result for `O=C(NCCOc1ccc(Cl)cc1)c1ccc2c(c1)OCCO2` reads -7.8%. The value for `CCCCC(C(=O)NC(=O)NCc1ccccc1)N1C(=O)c2ccccc2C1=O` (stereo not shown) was 11%; that for `O=C(O)c1ccc(/C=N/N2CCN(c3ccccc3)CC2)cc1` was 7.59%.

As to `COc1ccc(OCC(O)CN2CCCC2)cc1` (stereo not shown), the “hERG current change (%, negative = inhibition) at 10uM” value was 15.2%. Turning to `COCCC(=O)N1CCCC(C(=O)c2ccc(Oc3ccccc3)cc2)C1` (stereo not shown), the “hERG current change (%, negative = inhibition) at 10uM” value was -79.3%. With `CCn1cc(S(=O)(=O)NC(C)c2cc(OC)ccc2OC)cn1` (stereo not shown), the “hERG current change (%, negative = inhibition) at 10uM” value is on record as 1.25%. The result for `Cc1ccc(NC(=O)CN(C)C(=O)c2ccc(Cl)c([N+](=O)[O-])c2)cc1` reads -52.1%.

Regarding `COc1ccc(S(=O)(=O)NCC2CCCN(Cc3cccnc3)C2)cc1` (stereo not shown), the “hERG current change (%, negative = inhibition) at 10uM” value is recorded as -47.7%. With `COC(=O)c1ccc(-c2noc(CN(Cc3ccncc3)CC3CCCO3)n2)cc1` (stereo not shown), the “hERG current change (%, negative = inhibition) at 10uM” value came out at -28.5%. The value for `Br.C=CCN1CCc2cccc3c2[C@H]1Cc1ccc(O)c(O)c1-3` was -19.3%; that for `Cc1nn(-c2cccc(Cl)c2)c2nc(-c3ccco3)cc(C(=O)O)c12` was 19%. The result for `COc1cccc(CNC(=O)C2CSC3(C)CCC(=O)N23)c1` (stereo not shown) reads 6.82%; that for `COCCN=C1Sc2nc3c(C)cccc3cc2CN1Cc1ccco1`, 8.49%; that for `COc1ccc(S(=O)(=O)N(C)CC(=O)NCCN2CCOCC2)cc1Cl`, 6.98%. Regarding `O=C(CSc1nnc(CNc2ccc(F)cc2)o1)N1CCN(C(=O)c2ccco2)CC1`, the “hERG current change (%, negative = inhibition) at 10uM” value is -50.8%. The result for `Cl.c1ccc(-c2ccc(OCCN3CCOCC3)cc2)cc1` reads 3.74%.

Regarding `CN(CC(=O)Nc1ccccc1Cl)C(=O)c1cc(C2CC2)nn1-c1ccccc1`, the “hERG current change (%, negative = inhibition) at 10uM” value amounted to -18.1%. The value for `CN1CCc2c(C#N)c(N3CCCCC3)nc(N3CCOCC3)c2C1` was -24.8%; that for `COc1ccccc1NC(=O)c1c(C)oc2c1CCCC2` was 4.78%. The value for `Cc1cccc(NC(=O)CNC(=O)Cc2ccc(S(=O)(=O)N3CCOCC3)s2)c1C` was 5.91%; that for `Cc1cc(C)n(C(=O)c2cc(F)c(F)cc2C)n1` was 4.1%.

For `COCCCN=Cc1c(C)[nH]n(-c2ccc(Br)cc2Br)c1=O`, the “hERG current change (%, negative = inhibition) at 10uM” value is 20.4%. The value for `CCOc1ccc(CNC(=O)CCC(=O)N2Cc3ccccc3Oc3ncccc32)cc1` was -51.1%.

For `CC(SC1=Nc2ccccc2C2CC=NN12)C(=O)NC1(C#N)CCCCC1` (stereo not shown), the “hERG current change (%, negative = inhibition) at 10uM” value is listed as -19.8%. The result for `O=C(Nc1ccc2c(c1)CCC2)c1cnc(Cl)c(Cl)c1` reads 0.674%.

Consider `O=S(=O)(c1ccc(Nc2ccc(-c3ccc4c(c3)OCCO4)nn2)cc1)N1CCCC1`, for which the “hERG current change (%, negative = inhibition) at 10uM” value is listed as 5.27%. Regarding `CC(C)c1ccc(-c2c(C#N)c(N)nc(SCC(=O)N3CCCCCC3)c2C#N)cc1`, the “hERG current change (%, negative = inhibition) at 10uM” value was found to be 8.56%. Regarding `O=C(Nc1cccc(F)c1)Nc1ccnn1C1CCN(C(=O)c2ccccn2)CC1`, the “hERG current change (%, negative = inhibition) at 10uM” value is on record as 14.2%. The result for `COC(=O)c1cccc(Nc2ncnc3ccc(C)cc23)c1` reads -20.9%. In the case of `CC(C)c1ccc(/C=N/NC(=O)c2cccc(S(=O)(=O)N3CCOCC3)c2)cc1`, the “hERG current change (%, negative = inhibition) at 10uM” value was 10.1%. The result for `Cc1onc(-c2ccccc2)c1NC(=O)N(CCC#N)Cc1ccccc1` reads 3.65%. On to `O=C(c1ccc([N+](=O)[O-])cc1)N1CCC(Cc2ccccc2)CC1`, for which the “hERG current change (%, negative = inhibition) at 10uM” value was -73.4%. The value for `CCN(CC(=O)NCc1cccs1)C(=O)CCc1c[nH]c2ccccc12` was -17.6%; that for `O=C(Oc1c(Cl)cc(Cl)c2ccccc12)N1CCCC1` was -25.9%. The result for `CCOC(=O)c1[nH]ncc1CN1CCCC(C(=O)c2ccc(SC)cc2)C1` (stereo not shown) reads -73%; that for `Cc1n[nH]c(C)c1CCN.Cl`, 12.9%. For the compound `Cn1c(=O)c2c(nc(NCCCO)n2C/C=C/c2ccccc2)n(C)c1=O`, the “hERG current change (%, negative = inhibition) at 10uM” value was -21%. For the compound `O=C(COc1ccc(Cl)cc1)N1CCCCC1`, the “hERG current change (%, negative = inhibition) at 10uM” value was determined as -5.82%. The value for `CCn1c(SCC(=O)Nc2cccc(C)c2)nc2nc3c(cc2c1=O)COC(C)(C)C3` was -23.1%.

Take `COc1ccc(Br)cc1CN(C)C(=O)Cc1ccc(S(=O)(=O)N2CCOCC2)s1`: the “hERG current change (%, negative = inhibition) at 10uM” value is reported as -70.4%. The result for `CN(CC(=O)Nc1cccc(F)c1)C(=O)c1ccncc1` reads 4.28%; that for `Cc1cc(Br)c(S(=O)(=O)NCCN2CCOCC2)cc1C`, 7.8%. The value for `CCC(=O)N/C(N)=N/c1nc2ccccc2o1` was -10.3%; that for `O=C(N/N=C\c1cc(Br)cs1)c1ccncc1` was -6.73%; that for `CCc1sc(-c2c(C#N)c(N)nc3c2CCCCCC3)cc1[N+](=O)[O-]` was 14%. The value for `COc1ccc(NC(=O)c2ccccc2CC[N+](=O)[O-])cc1` was 9.51%; that for `S=C(NCc1ccco1)N1CCN(Cc2ccco2)CC1` was 1.76%.

For `COc1ccc(CSc2ccc(-c3nc4ccccn4c3NCc3ccccc3)cc2OC)cc1.O=C(O)C(F)(F)F`, the “hERG current change (%, negative = inhibition) at 10uM” value was determined as 8.68%.

Turning to `CCOc1ccc(S(=O)(=O)N2CCOCC2)cc1NC(=O)CN1C(=O)NC(CC)(c2ccccc2)C1=O` (stereo not shown), the “hERG current change (%, negative = inhibition) at 10uM” value is recorded as -73.5%. The value for `CC(C)CCn1c(SCC(=O)Nc2ccccc2C(F)(F)F)nc2nccnc2c1=O` was -21.6%. The value for `COc1ccc(NC(=O)[C@@H]2CCCN2C(=O)[C@@H]2Cc3ccccc3CN2C(=O)OC(C)(C)C)cc1` was 14.8%. The value for `O=C(c1ccccc1)c1ccc(OCC(O)CN2CCCCC2)cc1` (stereo not shown) was -39.9%.

Regarding `CN1CCN(C(=O)C2CCCN(S(=O)(=O)c3ccc(F)cc3)C2)CC1` (stereo not shown), the “hERG current change (%, negative = inhibition) at 10uM” value is listed as 19.9%.

Regarding `COCCCn1c(N)c(C(=O)OC(C)COC)c2nc3ccccc3nc21` (stereo not shown), the “hERG current change (%, negative = inhibition) at 10uM” value is recorded as 0.737%.
